# Source: the supplement of paper PMC8371130
# Where a name gives a salt, the structure may show the parent alone.
# Tested on: HL-1
# Test: relative cell viability (CellTiter-Glo) vs DMSO control (% of DMSO control); higher = more viable cells
# Method in brief: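 HL-1 mouse atrial cardiomyocytes were plated in 384-well plates at 1000 cells per well together with compounds at 40, 200, 1000 or 5000 nM in 0.01% DMSO. One day later, cells went to a hypoxic workstation (1% O2) for 48 h, then were reoxygenated for 24 h in a normal incubator, or stayed in normoxia for the same time. Cell viability was read by CellTiter-Glo luminescence and normalised to vehicle-treated control cells.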
# [1] = oxygen condition: hypoxia 48 h (1% O2) + reoxygenation 24 h, 40 nM
# [2] = oxygen condition: hypoxia 48 h (1% O2) + reoxygenation 24 h, 200 nM
# [3] = oxygen condition: hypoxia 48 h (1% O2) + reoxygenation 24 h, 1000 nM
# [4] = oxygen condition: hypoxia 48 h (1% O2) + reoxygenation 24 h, 5000 nM
# [5] = oxygen condition: normoxia 72 h, 40 nM
# [6] = oxygen condition: normoxia 72 h, 200 nM
# [7] = oxygen condition: normoxia 72 h, 1000 nM
# [8] = oxygen condition: normoxia 72 h, 5000 nM
compound,measurement,setting,value
C[C@]12CC[C@@H]3c4ccc(O)cc4CC[C@H]3[C@@H]1CC[C@@H]2O [Estradiol],relative cell viability,[1],105
same,relative cell viability,[2],98.2
same,relative cell viability,[3],100
same,relative cell viability,[4],94
same,relative cell viability,[5],101
same,relative cell viability,[6],103
same,relative cell viability,[7],100
same,relative cell viability,[8],100
CCOC(=O)c1ncn2c1CN(C)C(=O)c1cc(F)ccc1-2 [Flumazenil],relative cell viability,[1],104
same,relative cell viability,[2],107
same,relative cell viability,[3],100
same,relative cell viability,[4],115
same,relative cell viability,[5],107
same,relative cell viability,[6],98.5
same,relative cell viability,[7],104
same,relative cell viability,[8],106
CC1(C)S[C@@H]2[C@H](NC(=O)[C@H](N)c3ccc(O)cc3)C(=O)N2[C@H]1C(=O)O [Amoxicillin],relative cell viability,[1],104
same,relative cell viability,[2],103
same,relative cell viability,[3],111
same,relative cell viability,[4],114
same,relative cell viability,[5],104
same,relative cell viability,[6],100
same,relative cell viability,[7],106
same,relative cell viability,[8],108
CC(=O)O[C@H]1C(=O)[C@@]2(C)[C@H]([C@H](OC(=O)c3ccccc3)[C@]3(O)C[C@H](OC(=O)[C@H](O)[C@@H](NC(=O)c4ccccc4)c4ccccc4)C(C)=C1C3(C)C)[C@]1(OC(C)=O)CO[C@@H]1C[C@@H]2O [Paclitaxel],relative cell viability,[1],42.4
same,relative cell viability,[2],42.8
same,relative cell viability,[3],39.9
same,relative cell viability,[4],30.5
same,relative cell viability,[5],52.3
same,relative cell viability,[6],52.2
same,relative cell viability,[7],33.2
same,relative cell viability,[8],22.2
COc1cc2/c(=N/c3ccc(Br)cc3F)nc[nH]c2cc1OCC1CCN(C)CC1 [Vandetanib],relative cell viability,[1],110
same,relative cell viability,[2],115
same,relative cell viability,[3],115
same,relative cell viability,[4],102
same,relative cell viability,[5],113
same,relative cell viability,[6],112
same,relative cell viability,[7],116
same,relative cell viability,[8],102
CC(=O)Oc1ccc(C(c2ccc(OC(C)=O)cc2)c2ccccn2)cc1 [Bisacodyl],relative cell viability,[1],103
same,relative cell viability,[2],100
same,relative cell viability,[3],109
same,relative cell viability,[4],111
same,relative cell viability,[5],101
same,relative cell viability,[6],115
same,relative cell viability,[7],101
same,relative cell viability,[8],101
COc1ccc2[nH]c([S@@+]([O-])Cc3ncc(C)c(OC)c3C)nc2c1 [Esomeprazole magnesium],relative cell viability,[1],107
same,relative cell viability,[2],113
same,relative cell viability,[3],114
same,relative cell viability,[4],118
same,relative cell viability,[5],104
same,relative cell viability,[6],114
same,relative cell viability,[7],115
same,relative cell viability,[8],119
CCOc1cc(N)c(Cl)cc1C(=O)NCC1CN(Cc2ccc(F)cc2)CCO1 (stereo not drawn) [Mosapride citrate],relative cell viability,[1],105
same,relative cell viability,[2],106
same,relative cell viability,[3],104
same,relative cell viability,[4],104
same,relative cell viability,[5],104
same,relative cell viability,[6],109
same,relative cell viability,[7],103
same,relative cell viability,[8],109
Cc1nccn1CC1CCc2c(c3ccccc3n2C)C1=O (stereo not drawn) [Ondansetron],relative cell viability,[1],99.4
same,relative cell viability,[2],103
same,relative cell viability,[3],102
same,relative cell viability,[4],109
same,relative cell viability,[5],102
same,relative cell viability,[6],99.7
same,relative cell viability,[7],101
same,relative cell viability,[8],107
C=C1CC[C@H](O)C/C1=C/C=C1\CCC[C@]2(C)[C@@H]([C@H](C)CCCC(C)(C)O)CC[C@@H]12 [Calcifediol],relative cell viability,[1],112
same,relative cell viability,[2],106
same,relative cell viability,[3],106
same,relative cell viability,[4],109
same,relative cell viability,[5],103
same,relative cell viability,[6],104
same,relative cell viability,[7],114
same,relative cell viability,[8],117
CCC1(c2ccccc2)C(=O)NCNC1=O [Primidone],relative cell viability,[1],101
same,relative cell viability,[2],105
same,relative cell viability,[3],110
same,relative cell viability,[4],95.7
same,relative cell viability,[5],104
same,relative cell viability,[6],103
same,relative cell viability,[7],98.6
same,relative cell viability,[8],106
Cc1cccc(Nc2ccncc2S(=O)(=O)NC(=O)NC(C)C)c1 [Torsemide],relative cell viability,[1],103
same,relative cell viability,[2],102
same,relative cell viability,[3],107
same,relative cell viability,[4],106
same,relative cell viability,[5],106
same,relative cell viability,[6],112
same,relative cell viability,[7],112
same,relative cell viability,[8],105
CC1(C)O[C@@H]2[C@@H](CO[C@@]3(COS(N)(=O)=O)OC(C)(C)O[C@@H]23)O1 [Topiramate],relative cell viability,[1],97.3
same,relative cell viability,[2],91.8
same,relative cell viability,[3],108
same,relative cell viability,[4],100
same,relative cell viability,[5],104
same,relative cell viability,[6],107
same,relative cell viability,[7],98
same,relative cell viability,[8],98.8
COc1c2ccoc2cc2oc(=O)ccc12 [Bergapten],relative cell viability,[1],101
same,relative cell viability,[2],104
same,relative cell viability,[3],107
same,relative cell viability,[4],109
same,relative cell viability,[5],99.2
same,relative cell viability,[6],96.6
same,relative cell viability,[7],109
same,relative cell viability,[8],103
CN(c1nccc(=O)[nH]1)C1CCN(c2nc3ccccc3n2Cc2ccc(F)cc2)CC1 [Mizolastine],relative cell viability,[1],97.1
same,relative cell viability,[2],98.1
same,relative cell viability,[3],101
same,relative cell viability,[4],108
same,relative cell viability,[5],97.3
same,relative cell viability,[6],94.6
same,relative cell viability,[7],101
same,relative cell viability,[8],107
Cn1c([N+](=O)[O-])cnc1COC(N)=O [Ronidazole],relative cell viability,[1],107
same,relative cell viability,[2],112
same,relative cell viability,[3],106
same,relative cell viability,[4],118
same,relative cell viability,[5],112
same,relative cell viability,[6],113
same,relative cell viability,[7],121
same,relative cell viability,[8],110
